Test results published in PubChem BioAssay (NCI).
Compounds without any hit were thinned out: in the full panel of roughly 83,000, 20% have a hit.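 Interpretation: 100, growth as untreated; towards 0, rising growth inhibition; 0, no net growth; 0 to -100, cell death. Compounds scoring below 10 were considered active.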 Active and inactive are the calls of the source.

System: HL-60(TB) leukemia
Test: NCI-60 one-dose screen, 48 h (100 = growth as untreated, 0 = no growth, -100 = all killed)
Settings: 10 µM unless noted

| Compound | growth |
| --- | --- |
| Cc1ccc2c(O)c(O)cc(NC(C)CCCN)c2n1 (stereo not given) | 28.3% (inactive) |
| CN(C)c1ccc(Nc2c3ccccc3nc3ccccc23)cc1 | -2.21% (active) |
| CC(C)Cc1nc(Nc2ccccc2)[nH]c(=O)c1C#N | 57.7% (inactive) |
| O=C(CCNC(=O)c1nc(-c2ccccc2)n(-c2ccc(Cl)cc2)n1)NO | 96.8% (inactive) |
| NC(N)=N/N=C(/c1ccccc1)c1ccccc1F | -47% (active) |
| Fc1ccc(-c2nc(-c3ccc(-c4nc5ccc(F)cc5[nH]4)cc3)no2)cc1 | 96.3% (inactive) |
| C=C1CCC2C3(C)COC(C)(C)OC3CCC2(C)C1C/C=C1/C(=O)OCC1OC(C)=O (stereo not given) | -43.8% (active) |
| CCOC(=O)c1c(C)oc2ncnc(Nc3ccc(NC(=O)Nc4cccc(Cl)c4)cc3)c12 | 88.4% (inactive) |
| N#Cc1c(N)sc(=S)c2c1CCCC2 | 97.6% (inactive) |
| CCCN(CCC)CN(CCC)CCC | 93.5% (inactive) |
| Cc1cc(NC(=O)C2c3ccccc3C(=O)N(CC(C)C)C2c2cccs2)no1 (stereo not given) | 0.0249% (active) |
| c1ccc(CCNc2ncnc3[nH]ncc23)cc1 | 79.6% (inactive) |
| Clc1ccc2c(NCCNc3nc(N4CCCC4)nc4ccccc34)ccnc2c1 | -70% (active) |
| COc1ccc(/C=C(\C#N)c2cc3ccccc3n2S(C)(=O)=O)cc1 | 89.6% (inactive) |
| N#C/C(=C\c1ccc(-c2ccccc2F)o1)c1nc(-c2ccco2)cs1 | 91.2% (inactive) |
| Cc1cc(Nc2ccc3c(c2)OCO3)c2cc3c(cc2n1)OCO3 | -11.9% (active) |
| CCCCCC(=O)O[C@]1(C(C)=O)CCC2C3CCC4=CC(=O)CC[C@]4(C)C3CC[C@@]21C (stereo not given in full) | -43.2% (active) |
| Cc1cc(C2(c3cc(C)c(O)cc3C)OS(=O)(=O)c3ccccc32)c(C)cc1O | 87.8% (inactive) |
| Cn1cc(-c2nnc(-c3cn(C)c4ncc(Br)cc34)o2)c2ccccc21 | 99% (inactive) |
| C=C1C(=O)O[C@H]2[C@H]1CC/C(COC(=O)CCCCCCC(=O)OC/C1=C/CC[C@@]3(C)O[C@H]3[C@H]3OC(=O)C(=C)[C@@H]3CC1)=C\CC[C@@]1(C)O[C@@H]21 | -13.8% (active) |

| Compound | growth |
| --- | --- |
| COC(=O)Nc1nc2ccc(S(=O)c3ccccc3)cc2[nH]1 (stereo not given) | 22.7% (inactive) |
| O=S(=O)(Nc1ccsc1-c1nc(-c2ccccc2)no1)c1cc(Cl)cc(Cl)c1 | 119% (inactive) |
| CN(C)c1nc(N)c(N=O)c(N)n1 | 106% (inactive) |
| CN(C)CCC=C1c2ccccc2C(C)(C)c2ccccc21 | 85.5% (inactive) |
| NC(=O)CN1CCN(c2ccccc2Cl)CC1 | 92.4% (inactive) |
| N#Cc1nc(-c2ccccc2)oc1S(=O)(=O)NCC(c1ccc(Cl)cc1)N1CCCCC1 (stereo not given) | 8.18% (active) |
| COc1ccc(/C=C2\CCCC3=C2NC(N)=NC3c2ccc(OC)c(OC)c2)cc1OC (stereo not given) | 42.4% (inactive) |
| CCCCCOc1ccc(/C=N/Nc2cc(C)nc3ccc(Cl)cc23)cc1 | 0.0681% (active) |
| COc1cccc(NC(=O)c2sc3nc4c(cc3c2N)C(O)CCC4)c1 (stereo not given) | -16.8% (active) |
| COc1cc(C(=O)/C=C/c2c(-c3cccs3)nc3sccn23)cc(OC)c1OC | 1.04% (active) |
| O=C(/C=C/c1cccc(B(O)O)c1)c1cccc(B(O)O)c1 | -13.8% (active) |
| CC/C=C\C[C@H](O)C/C=C1/C(=O)C=C[C@@H]1C/C=C\CCCC(=O)OCCS(=O)(=O)c1ccccc1 | 62.1% (inactive) |
| O=C(Nc1nc2c(C(F)(F)F)cccc2s1)c1cc(Cl)ccc1O | -38.8% (active) |
| Cc1ccccc1Nc1n[nH]c(Cc2ccccc2)n1 | 66.9% (inactive) |
| N#C/C(=C\c1ccc2c(c1)OCO2)c1ccccc1 | 62% (inactive) |
| COc1ccc(C(=O)/C=C/c2ccc(Cl)cc2)cc1S(N)(=O)=O | -3.41% (active) |
| Cc1ccc(S(=O)(=O)n2cc(C(=O)C(=O)N3CCOCC3)c3ccccc32)cc1 | 66.6% (inactive) |
| CCCCCCCCCCCC[N+](C)(C)Cc1ccccc1 | -52.6% (active) |
| COc1ccccc1-n1c(-c2cc(O)ccc2C)cn2c3c(=O)[nH]c(=O)n(C)c3nc12 | 110% (inactive) |
| c1ccc(CCNc2c3ccccc3nc3ccccc23)cc1 | 41.3% (inactive) |
